Consider seven sequences from publication PMC4081100, “A DNA-binding-site landscape and regulatory network analysis for NAC transcription factors in Arabidopsis thaliana”.

What all share (test): universal protein binding microarray (PBM); transcription factors of Arabidopsis thaliana; high values mean tight binding
Holding throughout (details): protein: recombinant; tags: GST; chain copies: 2; dsDNA, one strand shown

For one assay, the target named is T1, GST-ANAC092(1-176) (Arabidopsis thaliana, UniProt Q9FKA0 1-176).
T1 sequence: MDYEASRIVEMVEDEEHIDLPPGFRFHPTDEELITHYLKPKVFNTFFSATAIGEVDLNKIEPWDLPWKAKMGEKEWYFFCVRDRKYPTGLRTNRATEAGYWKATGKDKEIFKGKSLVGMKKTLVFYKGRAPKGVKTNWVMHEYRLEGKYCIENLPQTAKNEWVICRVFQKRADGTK
A digest of the protocol:
(§1)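 For zinc-finger proteins, zinc acetate was added while GST-tagged NAC-domain, full-length or DNA-binding-domain proteins were induced in cells. Purification used glutathione–Sepharose 4B, and quantification used A280 or anti-GST western blot. Custom all-10-mer Agilent 4 × 180K arrays, made double-stranded by primer extension, each received a protein at 200 to 500 nM final in duplicate. Scoring covered gapped and ungapped 8-mers, with binding given as the normalised enrichment score (E-score).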

The next assay deals with GST-NTL6(1-168) (Arabidopsis thaliana, UniProt Q9SCK6 1-168). A digest of the protocol: as §1
The next assay deals with T2, GST-ANAC019 NAC domain (Arabidopsis thaliana, UniProt Q9C932 14-162).
T2 sequence: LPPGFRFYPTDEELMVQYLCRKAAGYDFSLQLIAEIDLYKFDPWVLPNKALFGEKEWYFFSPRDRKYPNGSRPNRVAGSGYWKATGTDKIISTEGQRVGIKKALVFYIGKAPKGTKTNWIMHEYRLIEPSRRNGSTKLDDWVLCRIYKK
In short, it runs like this: as §1

Another assay addresses T3, GST-ANAC055(1-171) (Arabidopsis thaliana, UniProt Q9LDY8 1-171).
T3 sequence: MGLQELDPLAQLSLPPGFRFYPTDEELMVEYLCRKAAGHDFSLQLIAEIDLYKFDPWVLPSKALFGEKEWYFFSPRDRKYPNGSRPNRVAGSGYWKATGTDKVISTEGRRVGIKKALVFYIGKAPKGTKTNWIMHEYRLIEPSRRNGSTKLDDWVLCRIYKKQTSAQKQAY
A digest of the protocol:
as §1

For the next assay, the target named is T4, GST-ATAF1 NAC domain (Arabidopsis thaliana, UniProt Q39013 7-158).
T4 sequence: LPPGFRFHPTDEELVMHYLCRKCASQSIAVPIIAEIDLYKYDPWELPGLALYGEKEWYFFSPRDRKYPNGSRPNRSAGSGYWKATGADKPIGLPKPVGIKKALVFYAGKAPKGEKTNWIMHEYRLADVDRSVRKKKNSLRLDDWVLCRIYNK
A digest of the protocol: as §1

The target in assay [1] is T5, GST-ANAC092(1-285) full length (Arabidopsis thaliana, UniProt Q9FKA0 1-285).
T5 sequence: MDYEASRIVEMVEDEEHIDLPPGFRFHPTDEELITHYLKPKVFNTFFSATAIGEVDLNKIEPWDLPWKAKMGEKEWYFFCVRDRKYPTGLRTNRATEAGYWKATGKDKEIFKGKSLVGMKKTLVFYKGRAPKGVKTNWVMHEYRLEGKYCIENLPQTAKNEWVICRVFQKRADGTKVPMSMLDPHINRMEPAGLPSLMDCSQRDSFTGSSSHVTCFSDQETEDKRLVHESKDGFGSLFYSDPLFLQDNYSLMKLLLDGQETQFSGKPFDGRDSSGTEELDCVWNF
A digest of the protocol:
as §1

Another assay has as its target T6, GST-NAP(1-166) (Arabidopsis thaliana, UniProt O49255 1-166).
T6 sequence: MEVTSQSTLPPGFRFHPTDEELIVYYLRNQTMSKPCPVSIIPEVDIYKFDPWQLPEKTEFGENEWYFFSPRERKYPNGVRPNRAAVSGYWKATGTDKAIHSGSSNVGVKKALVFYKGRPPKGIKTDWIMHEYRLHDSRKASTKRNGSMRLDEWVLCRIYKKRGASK
In short, it runs like this:
as §1

The target in another assay is T7, GST-NST2(1-184) (Arabidopsis thaliana, UniProt Q9M274 1-184).
T7 sequence: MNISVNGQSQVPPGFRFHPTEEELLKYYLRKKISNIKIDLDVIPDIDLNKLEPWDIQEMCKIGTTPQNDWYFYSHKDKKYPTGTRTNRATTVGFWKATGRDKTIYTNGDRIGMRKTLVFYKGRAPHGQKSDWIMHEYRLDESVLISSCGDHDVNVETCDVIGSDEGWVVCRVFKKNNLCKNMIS
A digest of the protocol: as §1

In another assay the target is T8, GST-NTL8 NAC domain (Arabidopsis thaliana, UniProt Q9XIN7 14-156).
T8 sequence: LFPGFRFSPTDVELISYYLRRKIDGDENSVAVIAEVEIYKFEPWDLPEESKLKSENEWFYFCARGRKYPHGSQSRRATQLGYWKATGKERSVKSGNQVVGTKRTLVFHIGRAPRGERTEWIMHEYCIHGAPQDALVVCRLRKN
In short, it runs like this:
as §1

The next assay concerns the target T9, GST-SND1(1-203) (Arabidopsis thaliana, UniProt Q9LPI7 1-203).
T9 sequence: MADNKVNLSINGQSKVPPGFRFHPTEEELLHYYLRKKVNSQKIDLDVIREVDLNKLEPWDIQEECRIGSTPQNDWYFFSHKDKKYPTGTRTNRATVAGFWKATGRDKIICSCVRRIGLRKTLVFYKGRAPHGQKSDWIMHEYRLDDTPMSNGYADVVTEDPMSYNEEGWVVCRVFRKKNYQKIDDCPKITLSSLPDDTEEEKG
In short, it runs like this: as §1

The next assay concerns the target T10, GST-VND3 NAC domain (Arabidopsis thaliana, UniProt Q9FH59 12-162).
T10 sequence: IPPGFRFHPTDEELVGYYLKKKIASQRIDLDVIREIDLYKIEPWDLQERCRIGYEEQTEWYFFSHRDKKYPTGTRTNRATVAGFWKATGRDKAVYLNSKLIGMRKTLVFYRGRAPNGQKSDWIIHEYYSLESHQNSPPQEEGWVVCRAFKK
A digest of the protocol: as §1

A further assay deals with T11, GST-VND7 NAC domain (Arabidopsis thaliana, UniProt Q9C8W9 9-158).
T11 sequence: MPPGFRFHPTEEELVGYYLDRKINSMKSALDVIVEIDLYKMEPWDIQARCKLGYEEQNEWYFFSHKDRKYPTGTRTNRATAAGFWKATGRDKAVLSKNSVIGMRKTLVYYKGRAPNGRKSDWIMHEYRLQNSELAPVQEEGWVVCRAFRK
A digest of the protocol:
as §1

GST-NTL6(1-168), sequence (Q9SCK6 1-168): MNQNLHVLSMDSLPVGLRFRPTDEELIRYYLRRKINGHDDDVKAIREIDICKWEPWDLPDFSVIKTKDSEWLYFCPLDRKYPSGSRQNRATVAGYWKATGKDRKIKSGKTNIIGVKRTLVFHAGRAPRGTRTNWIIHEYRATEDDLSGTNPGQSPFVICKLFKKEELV

For AACGTAAC, the binding signal with GST-ANAC092(1-176) was 0.335 E-score; with GST-NTL6(1-168) it was 0.15 E-score; with GST-ANAC019 NAC domain, 0.15 E-score; in the assay with GST-ANAC055(1-171) it was 0.212 E-score; with GST-ATAF1 NAC domain it was 0.253 E-score; in assay [1], 0.37 E-score. Moreover, the binding signal in the assay with GST-NAP(1-166) is 0.315 E-score; in the assay with GST-NST2(1-184) it was 0.324 E-score; in the assay with GST-NTL8 NAC domain, 0.143 E-score; with GST-SND1(1-203), 0.419 E-score; with GST-VND3 NAC domain, 0.278 E-score; with GST-VND7 NAC domain, 0.269 E-score.
Take TACGTAAA: the binding signal with GST-ANAC092(1-176) is 0.427 E-score; with GST-NTL6(1-168), 0.095 E-score; in the assay with GST-ANAC019 NAC domain, 0.43 E-score; in the assay with GST-ANAC055(1-171), 0.384 E-score; with GST-ATAF1 NAC domain, 0.377 E-score; in assay [1] it was 0.444 E-score. The binding signal with GST-NAP(1-166) came to 0.399 E-score; with GST-NST2(1-184), 0.261 E-score; with GST-NTL8 NAC domain it was 0.172 E-score; with GST-SND1(1-203) it was 0.43 E-score; in the assay with GST-VND3 NAC domain, 0.421 E-score; with GST-VND7 NAC domain it was 0.43 E-score.
Take ACGTAATA: the binding signal with GST-ANAC092(1-176) was determined as 0.425 E-score; with GST-NTL6(1-168), 0.176 E-score; with GST-ANAC019 NAC domain, 0.351 E-score; in the assay with GST-ANAC055(1-171) it was 0.375 E-score; with GST-ATAF1 NAC domain, 0.276 E-score; in [1] it was 0.434 E-score. In addition, the binding signal with GST-NAP(1-166) worked out at 0.346 E-score; with GST-NST2(1-184) it was 0.298 E-score; in the assay with GST-NTL8 NAC domain, 0.142 E-score; with GST-SND1(1-203), 0.387 E-score; with GST-VND3 NAC domain, 0.377 E-score; with GST-VND7 NAC domain, 0.273 E-score.
Consider ACGCAAGT, for which the binding signal amounted to 0.424 E-score with GST-ANAC092(1-176); 0.121 E-score in the assay with GST-NTL6(1-168); 0.277 E-score in the assay with GST-ANAC019 NAC domain; 0.295 E-score with GST-ANAC055(1-171); 0.295 E-score with GST-ATAF1 NAC domain; 0.444 E-score in assay [1]. Besides, the binding signal was found to be 0.356 E-score with GST-NAP(1-166); 0.291 E-score with GST-NST2(1-184); 0.0671 E-score in the assay with GST-NTL8 NAC domain; 0.406 E-score with GST-SND1(1-203); 0.375 E-score with GST-VND3 NAC domain; 0.366 E-score in the assay with GST-VND7 NAC domain.
In the case of AAGTTACC, the binding signal with GST-ANAC092(1-176) turned out to be 0.365 E-score; with GST-NTL6(1-168), 0.308 E-score; with GST-ANAC019 NAC domain, 0.155 E-score; with GST-ANAC055(1-171) it was 0.0803 E-score; with GST-ATAF1 NAC domain, 0.142 E-score; in assay [1], 0.417 E-score. In addition, the binding signal is 0.114 E-score in the assay with GST-NAP(1-166); 0.288 E-score with GST-NST2(1-184); 0.376 E-score with GST-NTL8 NAC domain; 0.37 E-score with GST-SND1(1-203); 0.146 E-score with GST-VND3 NAC domain; 0.0773 E-score with GST-VND7 NAC domain.
As for GGAGGTAA, the binding signal in the assay with GST-ANAC092(1-176) amounted to 0.079 E-score; in the assay with GST-NTL6(1-168), 0.202 E-score; with GST-ANAC019 NAC domain, 0.0898 E-score; in the assay with GST-ANAC055(1-171), 0.0701 E-score; with GST-ATAF1 NAC domain, 0.137 E-score; in assay [1] it was 0.122 E-score. Moreover, the binding signal with GST-NAP(1-166) was 0.146 E-score; in the assay with GST-NST2(1-184), 0.106 E-score; with GST-NTL8 NAC domain, 0.435 E-score; in the assay with GST-SND1(1-203), 0.19 E-score; with GST-VND3 NAC domain it was 0.139 E-score; in the assay with GST-VND7 NAC domain, 0.0814 E-score.
For AATTCCGT, the binding signal came out at 0.274 E-score with GST-ANAC092(1-176); 0.169 E-score with GST-NTL6(1-168); 0.456 E-score with GST-ANAC019 NAC domain; 0.429 E-score with GST-ANAC055(1-171); 0.358 E-score with GST-ATAF1 NAC domain; 0.247 E-score in assay [1]. For the same sequence, the binding signal stood at 0.379 E-score in the assay with GST-NAP(1-166); 0.179 E-score with GST-NST2(1-184); 0.105 E-score with GST-NTL8 NAC domain; 0.122 E-score with GST-SND1(1-203); 0.414 E-score in the assay with GST-VND3 NAC domain; 0.382 E-score in the assay with GST-VND7 NAC domain.
